An excerpt weighted towards active compounds, which were near 11% of everything screened.
USP30 block: human USP30 deubiquitinase inhibition. Q70CQ3. purified USP30, Ub-rhodamine cleavage fluorescence. inhibition, % at 25 µM. 47,000 tested, 5.3% active. AID 1645860
USP28 inh: inhibitors of human USP28 deubiquitinase | Q96RU2 | purified USP28, Ub-rhodamine cleavage fluorescence, 30 min | inhibition, % at 25 µM | 47,000 tested, 3% active
OTUD3 inh: inhibitors of human OTUD3 deubiquitinase; Q5T2D3; purified OTUD3, Ub-rhodamine fluorescence, 2 h; inhibition, % at 25 µM; 47,000 tested, 0.7% active; AID 1645858
USP17 block: human USP17-like deubiquitinase inhibition; A8MUK1; purified USP17, Ub-rhodamine cleavage fluorescence, 3 h; inhibition, % at 50 µM; 47,000 tested, 6.5% active
The depositor's hits bear a star; i = inactive; . = no result given. No stated cut-off is given here; in the data, active means inhibition above about 30%; inactive means the rest.

SMILES	USP30 block	USP28 inh	OTUD3 inh	USP17 block
COc1ccccc1-n1c(SCC(=O)Nc2ccccc2C(F)(F)F)nc2ccccc2c1=O	22	8	12	6
O=c1c2c(-c3ccccc3)csc2ncn1C1CCCCC1	-1	0	2	1
COc1ccc(C(=O)Nc2ccc3c(c2)N(C(=O)C2CC2)CCC3)cc1OC	22	33*	10	6
CN(C)S(=O)(=O)Oc1ccsc1C(=O)Nc1cccc(C(F)(F)F)c1	-26	-2	-4	5
O=C1NCCCC12CCN(Cc1ccc(-c3ccccc3)cc1)CC2	23	14	15	15
C=C1CCC[C@]2(C)C[C@H]3OC(=O)C(CN(C)C[C@@H](O)c4cccc(O)c4)[C@H]3C[C@@H]12 (some centres not stated)	-53	-10	-9	-16
C=C1C(=O)OC(CCCCC)C1C(=O)O (configuration not stated)	8	36*	3	-36
CCOC(=O)c1csc(-c2ccc(F)cc2F)n1	18	42*	12	5
Cc1ccc(NC(=O)c2cnc(N3CCN(C)CC3)nc2C)cc1F	-8	7	-6	-7
COc1cc(OC)cc(C(C)(C)OC(=O)N[C@@H](C)C(=O)O)c1	6	5	8	5
COc1ccc(C(CC(=O)NCc2cccc(OC)c2)n2cccc2)cc1 (configuration not stated)	11	1	2	38*
CCCn1c2ccccc2n2cc(-c3ccc(-c4ccccc4)cc3)nc12	2	17	9	34*
COc1ccc(OC)c2c(C)cc(N3CC(C)CC(C)C3)nc12 (configuration not stated)	43*	54*	30*	96*
Cc1ccc(CNc2nc(Nc3ccc(C)cc3)c3cnn(C)c3n2)cc1	4	0	-2	8
O=C(NCCc1nc2ccccc2n1CCOc1ccccc1Cl)C1CCCCC1	55*	30*	25	64*
COc1cc(NC(=O)c2cc(CN3CCOCC3)on2)cc(OC)c1	3	54*	3	0
O=C(Cc1ccccc1)NCc1nc(-c2cccc(-c3ccn[nH]3)c2)no1	7	8	-1	0
C=C(C)[C@@H]1CC[C@]2(C(=O)O)CC[C@]3(C)[C@H](CC[C@@H]4[C@@]5(C)CC[C@H](O)C(C)(C)[C@@H]5CC[C@]43C)[C@@H]12	15	10	15	31*
Cc1ccccc1C(=O)Nc1ccc(NC(=O)CN2CCOCC2)cc1	-3	-20	-11	-17
CCc1ccccc1N1CC(c2nnc(NC(=O)Cc3ccc(C)cc3)s2)CC1=O (configuration not stated)	14	6	4	37*
O=C(NC1(c2nc(-c3cnccn3)no2)CCCCC1)c1ccoc1	15	8	13	9
Cc1nc(SC(C)C(=O)Nc2ccccc2)c2sc3nc4c(cc3c2n1)COC(C)(C)C4 (configuration not stated)	18	0	14	11
COc1ccc(CCNC(=O)c2cc(-c3cccnc3)n[nH]2)cc1OC	17	18	4	0
COc1cccc(N2CCN(C(=O)CCNS(=O)(=O)c3ccc4c(c3)CCC(=O)N4)CC2)c1	-1	1	5	58*
O=C(Nc1ccc2c(c1)OCO2)c1ccc(N2CCCC2=O)cc1	16	12	10	50*
SMILES	USP30 block	USP28 inh	OTUD3 inh	USP17 block
Cc1cc(N2CCN(C)CC2)n2nc(CN3CCCCC3C)nc2n1 (configuration not stated)	-18	-7	-4	39*
CC(C)CCn1c(=O)c2ccccc2n2c(CCC(=O)NCc3ccccc3Cl)nnc12	-12	-5	0	-1
CCC(C(=O)Nc1ncc2c(n1)CC(c1ccc(F)cc1)CC2=O)c1ccccc1 (configuration not stated)	34*	32*	21	20
Cc1c(Br)cc2nc(-c3ccc(F)cc3)c(-c3ccc(F)cc3)nc2c1C	12	3	6	3
O=C(Cc1nnc(-c2cnccn2)o1)NCc1ccc(F)c(Cl)c1	-2	8	-3	1
CC(=O)c1ccc(NC(=O)CCc2c(C)nn3cnnc3c2C)cc1	6	-8	-5	-4
COc1cccc(C(=O)N2CCc3nc(C(=O)N4CCCCC4)sc3CC2)c1	0	-6	2	-17
O=C1N(Cc2ccc(F)cc2)CCN1c1ccc(C(F)(F)F)cn1	23	65*	18	4
Cc1ccc(-n2nc(C)c3nc(CCC(=O)Nc4ccc(OC(F)(F)F)cc4)c(=O)n(C)c32)cc1	31*	-2	5	4
CC(C)c1nccn1CCC(=O)N1CCC2(CC1)CC1(CO2)NC(=O)c2ccccc2N1 (configuration not stated)	-11	-6	-2	-5
O=C(c1cc(-c2ccncc2)n[nH]1)N1CCC(C(=O)N2CC=C(c3ccccc3)CC2)CC1	19	16	7	64*
Cc1cccc(C(=O)N2CCc3c(CN4CCCC4)nn(C)c3C2)n1	-39	-16	-5	-18
O=C(NC1CCCC1)C(c1ccc(Cl)cc1)N(Cc1ccccc1F)C(=O)c1ccco1 (configuration not stated)	37*	2	17	19
N#Cc1cccc(S(=O)(=O)N2CCCn3c(nc4ccccc43)C2)c1	9	5	11	8
O=C(Cn1c(=O)n(Cc2ccccc2)c(=O)c2cc(Cl)ccc21)NCc1ccco1	-38	-5	-2	-10
Cc1ccc(CNC(=O)c2ccc(N3CCC(C)CC3)c([N+](=O)[O-])c2)cc1	-1	-20	-7	-7
COc1ccc(NC(=O)c2ccccc2OCC(=O)Nc2ccccc2C(F)(F)F)c(C)c1	-1	-1	1	79*
CCOc1ccc(NC(=O)COc2cccc3c2CCN(CC)C3=O)cc1	-1	75*	0	-1
CNc1nc2c(c(=O)n1C)CN(C(=O)Nc1cccc3ccccc13)CC2	-27	43*	59*	71*
Cc1ccc(-c2ncc(NC(=O)COc3cccc(C)c3)cn2)cc1	-69	-30	-12	-12
Cc1cc(C)c(N(C(=O)CN2C(=O)c3ccccc3S2(=O)=O)C(C(=O)NCC2CCCO2)c2ccc(F)cc2)c(C)c1 (configuration not stated)	13	7	1	9
O=C(CSc1ccccc1)Nc1cccc2nsnc12	24	28	11	32*
COc1ccc(NC(=O)CN2C(=O)CSc3ncccc32)cc1	-8	-8	-5	.
CC(=O)N[C@@]12CCN(CC(=O)Nc3cccc(F)c3C)C[C@@H]1CN(C(C)=O)C2	-15	-2	1	-10
O[C@H]1[C@H](O)[C@H](Oc2ccccc2)CC[C@H]1NCc1cccnc1	10	6	8	3
